Rango complex inh – prevents formation of the Rango-importin beta complex | Rango CFP/YFP FRET sensor + importin beta, 45 min | Potency, µM (titrated, usually from 92.2 µM) | 340,000 tested, 0.031% active | AID 540263; further: nearly all actives have a fitted effect of over 15% in size
Target sequence (Q14974 whole entry, looked up): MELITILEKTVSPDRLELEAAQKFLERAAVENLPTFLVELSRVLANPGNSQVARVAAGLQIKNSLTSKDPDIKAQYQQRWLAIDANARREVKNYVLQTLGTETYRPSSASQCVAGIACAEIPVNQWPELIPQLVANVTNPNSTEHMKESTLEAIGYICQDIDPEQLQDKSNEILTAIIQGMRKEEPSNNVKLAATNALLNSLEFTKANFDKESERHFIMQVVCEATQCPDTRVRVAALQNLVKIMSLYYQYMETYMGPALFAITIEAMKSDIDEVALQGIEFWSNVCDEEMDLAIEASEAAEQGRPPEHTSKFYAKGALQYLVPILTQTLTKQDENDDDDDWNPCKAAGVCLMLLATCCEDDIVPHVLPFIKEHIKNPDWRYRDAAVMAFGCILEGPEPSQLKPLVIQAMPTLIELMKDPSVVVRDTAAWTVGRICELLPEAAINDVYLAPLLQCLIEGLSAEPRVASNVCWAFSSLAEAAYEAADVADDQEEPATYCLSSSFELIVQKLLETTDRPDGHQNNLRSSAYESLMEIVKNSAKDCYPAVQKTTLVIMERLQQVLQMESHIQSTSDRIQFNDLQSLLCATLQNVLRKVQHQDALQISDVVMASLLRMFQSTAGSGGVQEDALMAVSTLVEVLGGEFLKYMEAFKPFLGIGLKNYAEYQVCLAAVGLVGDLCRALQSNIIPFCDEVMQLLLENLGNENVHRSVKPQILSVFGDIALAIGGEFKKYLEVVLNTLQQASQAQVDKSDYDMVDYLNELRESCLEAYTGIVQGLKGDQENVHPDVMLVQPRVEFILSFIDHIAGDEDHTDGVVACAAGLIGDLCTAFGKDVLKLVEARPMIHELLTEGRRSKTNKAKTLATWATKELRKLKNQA
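Inhibition scored from the CFP 486 nm/YFP 530 nm FRET ratio 45 min after adding 0.125 microM importin beta to 50 nM Rango biosensor preincubated 5 min with compound (room temperature, PBS with DTT, Tween-20, BSA). No-importin wells as positive control.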
KCNH2 3.1 inh – inhibitors of human KCNH2 3.1 potassium channel isoform | 340,000 tested, 0.95% active | activity change, % (tested at about 1.8 µM) | U2OS KCNH2 3.1, thallium flux FluxOr; hits give low values | AID 720553;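 active means maximum activity change below -70%; inconclusive means maximum activity change from -70% to -50%; inactive means maximum activity change above -50%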;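 further: thallium influx rate constant from kinetic fluorescence after stimulation buffer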
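We transduce U2OS cells with the mutant 3.1 virus, culture them overnight, load FluxOr with Red40 quencher for 45 min, then add stimulation buffer and read kinetically for 2 min to derive a normalized rate constant.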
CCT modulator – modulators of cytosolic chaperonin (CCT/TRiC) activity | purified chaperonin ATPase assay, HTRF ADP detection, 30 min | activity change, % (no concentration beside the values), hits read low | 360,000 tested, 0.3% active | AID 651819; in the data active means activity change below about -30%
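TRiC (40 or 20 nM final, by batch activity) in 30 mM Tris pH 7.4, 100 mM KCl, 5 mM MgCl2, 1 mM DTT was treated with compound at 76 uM single dose, then 10 uM ATP, 30 min at 37 °C. ADP was read by HTRF Transcreener.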
MmCpn inh – M. maripaludis TRiC chaperonin inhibition; purified Mm-Cpn ATPase, ADP Transcreener TR-FRET; Potency, µM (titrated, usually from 76.9 µM), usual class: inhibitors; 330,000 tested, 0.031% active; AID 504842; active means well fitted inhibition curve with a large enough effect; inconclusive means small, poorly fitted or top-dose-only effect; further: nearly all actives have a fitted effect of over 80% in size
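Measured: ADP formation by purified Mm-CPN. Conditions: 25 nM protein, 10 uM ATP, Tris pH 7.4 with Mg2+, K+ and DTT, 37°C for 30 min. Detection: Transcreener HTRF after 30 min at room temperature.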
KCNH2 WT inh – KCNH2 (human, wildtype) channel inhibition; AID 720551; activity change, % at 1.84 µM; Q12809; 340,000 tested, 0.37% active; U2OS, BacMam KCNH2, thallium flux FluxOr; hits give low values;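 active means maximum activity change below -70%; inconclusive means maximum activity change between -70% and -50%; inactive means maximum activity change above -50%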
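U2OS cells transduced with wild-type KCNH2 virus are loaded with FluxOr dye for 45 min, and thallium flux is measured in kinetic reads before and after stimulation buffer. Rate constants are normalized to DMSO controls.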
Rango release inh – inhibition of RanGTP-driven Rango-importin beta dissociation | Biochemical FRET Rango-importin beta, RanGTP-induced dissociation | Potency, µM (highest dose often 46.1 µM) | 340,000 tested, 0.071% active | AID 540253; further: nearly all actives have a fitted effect of over 45% in size
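Rango FRET biosensor (snurportin-1 IBB flanked by N-terminal EYFP and C-terminal CFP10) at 0.1 uM, with 0.25 uM importin beta in PBS, 1mM DTT, 0.02% Tween-20, 0.1% BSA. 0.6 uM Ran, 2mM GTP and 0.2 uM RCC1 were then added for 45 min at room temperature. Inhibition read as loss of FRET rise.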
Hits are given with their value; - = inactive; ? = inconclusive; . = no result given. The list is not random: actives were taken first. Their share in the collection is about 1.4%. Unless noted, the call rests on the fitted dose curve.

SMILES	Rango complex inh	KCNH2 3.1 inh	CCT modulator	MmCpn inh	KCNH2 WT inh	Rango release inh
CCN1C(=O)[C@H]2[C@@H](c3ccc(-c4ccc5c(c4)OCO5)c(OC)c3)N[C@@](CC(C)C)(C(=O)OC)[C@H]2C1=O	-	-	-	-	-	-
Cc1ccc(CNC(=O)CCS(=O)(=O)c2ccc(Br)cc2)cc1	-	.	-	-	-	-
O=C(NCc1ccccc1)c1cc(C2CCCN(C(=O)CCCc3ccccc3)C2)on1 (centres undefined)	.	.	-	.	.	.
COc1ccc(OCC(=O)Nc2ccc(S(=O)(=O)Nc3cc(C)nc(C)n3)cc2)cc1	-	-	-	-	-	-
O=C(CCNC(=O)C1CCN(S(=O)(=O)c2ccccc2)CC1)NCc1cccc(Cl)c1	-	-	-83	-	-	-
O=C(NCCc1ccccc1)C1CCN(S(=O)(=O)N2CCOCC2)CC1	-	-	-	-	-104	-
CCCCNC(=O)CN1CCN(Cc2ccc3cc(OC)ccc3c2)CC1	-	-84	-	-	-	-
Cn1nc(C(=O)OCC(=O)NCCc2ccccc2)c2ccccc2c1=O	-	-	-32.5	-	-	-
Cc1cc2ccccc2n1CCNC(=O)c1ccc(S(=O)(=O)N2CCCCC2)cc1	?	-	-	14µM	-	?
O=C(NCCN1CCN(C(=O)c2ccc(Br)cc2)CC1)c1ccc(Br)cc1	-	-83	-	-	-	-
Brc1ccc(C2=Nc3cccc4cccc(c34)N2)o1	-	-	-44	-	-	-
C=CCN=c1scc(-c2ccc3c(c2)NC(=O)CO3)n1/N=C(\C)c1ccccn1	?	-95.4	-	-	-	?
O=C(Nc1ccc(-c2nc3ncccc3o2)cc1)c1ccco1	-	-81	-	-	-	-
CCOc1ccc2cc(S(=O)(=O)n3ccnc3C)ccc2c1	-	-	-	-	-	-
O=C(O)C1C2C=CC(C2)C1C(=O)NCCCn1ccnc1 (centres undefined)	-	-	-	-	-	-
Cn1cc(Br)c(-c2cccc(NC(=O)CCC(=O)O)c2)n1	-	-	-	-	-	-
O=C(NCc1ccncc1)C12CC3CC(CC(C3)C1)C2	-	-	-84	-	-	-
NC(=S)NNc1cccc(Cl)c1	-	-82	-	-	-	-
CCOCC(=O)N1CCN(c2ccc([N+](=O)[O-])cc2)CC1	?	-73	-	-	-95	-
COc1ccc(C(=O)NC(C)c2cccnc2)cc1S(=O)(=O)N(C)Cc1ccccc1 (centres undefined)	-	-	-	-	-	-
OC(COC(c1ccc(Cl)cc1)c1ccc(Cl)cc1)CN1CCc2ccccc2C1 (centres undefined)	-	.	-	-	-70.7	-
Cc1ccccc1NC(=S)NNc1ncc(C(F)(F)F)cc1Cl	-	-	-	50.1µM	-	-
CCc1cc(-c2nnn(CCC3COCCO3)c2C(C)(C)O)ccc1-c1cn(CCc2c[nH]c3ccccc23)nn1 (centres undefined)	.	-	-	.	-	.
N#CC(C#N)=C1C=CC=CN1/C(=C\c1ccco1)C(=O)c1ccc(Cl)cc1	-	-86	-	?	-	-
O=C(CN(Cc1ccccc1)C(=O)c1cccc([N+](=O)[O-])c1)Nc1c(Cl)cc(Cl)cc1Cl	-	-87	-	-	-	-
SMILES	Rango complex inh	KCNH2 3.1 inh	CCT modulator	MmCpn inh	KCNH2 WT inh	Rango release inh
CCCCOc1ccc(/C=N/Nc2cc(N3CCOCC3)nc(C)n2)cc1	-	-95.4	-	-	-	-
CCOc1ccc2nc(N3CCCC(C(=O)N4CCN(CC)CC4)C3)sc2c1 (centres undefined)	-	-85.6	-	-	-	-
CCOC(=O)c1sc2nc3c(cc2c1N)COC(C)(CC)C3 (centres undefined)	?	-	-	-	-	?
OC(COc1ccc(Cl)cc1Cl)CN1CCc2ccccc2C1 (centres undefined)	-	-72.0	-	-	-	-
CCn1ccc(C(=O)Nc2ccsc2C(=O)OC)n1	-	-	-	-	-	-
O=C(NC1CCN(C(=O)Nc2cccc(Cl)c2)CC1)c1ccco1	?	-	-	-	-	-
COc1ccc(NC(=O)CN2CCN(c3ccc(C)cc3C)CC2)cc1	-	-	-55	-	-	-
Cc1cc(C)cc(NC(=S)Nc2cccc3cnccc23)c1	-	-	-	-	-228	-
O=C(O)CN1C(=O)/C(=C/C=C/c2ccccc2)SC1=S	-	-	-	-	.	-
Cc1ccc(S(=O)(=O)N(C)Cc2ccc(C(=O)N/N=C/c3ccc(OC(F)F)cc3)cc2)cc1	-	-108.9	-	-	?	-
CN(C)CCNC(=O)/C(=C/c1ccc(-c2cccc(Cl)c2)o1)NC(=O)c1ccccc1	-	-	-	-	-	?
NS(=O)(=O)c1ccc(CCNC(=O)c2cccc(S(=O)(=O)N3CCc4ccccc43)c2)cc1	.	-	-	.	-	.
Fc1ccc(C2N(c3ccccc3)C(=S)N3CCCN23)cc1 (centres undefined)	-	-100	-	-	-110	-
Cc1ccc(CSc2nc3sc(C)c(C)c3c(=O)n2Cc2ccco2)cc1	-	-	-31	-	-	-
CC(=O)Nc1ccc(NC(=O)CSc2ccc3nnc(-c4ccccn4)n3n2)cc1	-	-	-	-	-	-
O=C1OCC(CO)(CO)N=C1NNc1ccccc1Cl	-	-	-	-	-	-
COc1ccccc1C(=O)Nc1ccnn1C1CCN(CCC(C)c2ccc(C)o2)CC1 (centres undefined)	-	-98	-	-	-104	-
CC(=O)N/C(=C\c1ccccc1)C(=O)OCC(=O)N(C)C1CCS(=O)(=O)C1 (centres undefined)	-	-	-	-	-	-
COc1ccc(CC(=O)NC2=NCCS2)cc1	-	-	-	-	-	-
